Common to all, as to experiment: NCI-60 one-dose screen, 48 h (100 = growth as untreated, 0 = no growth, -100 = all killed)
Common to all, as to details: 10 µM unless noted

In test [1] the test system is DU-145 prostate.
Test [2] relates to K-562 leukemia.
The test system of test [3] is MALME-3M melanoma.
The test system of test [4] is MDA-MB-231 breast.
For test [5], the system named is RXF 393 renal.
The subject of test [6] is SF-268 CNS.
The subject of test [7] is SF-295 CNS.
Test [8] deals with SF-539 CNS.
In test [9] the test system is UACC-257 melanoma.
The test system of test [10] is M14 melanoma.
Test [11] deals with HCT-15 colon.
Test [12] deals with HT29 colon.
For test [13], the system named is SNB-75 CNS.
For test [14], the system named is SNB-19 CNS.
In test [15] the test system is U251 CNS.
Test [16] relates to PC-3 prostate.
Test [17] deals with SK-MEL-5 melanoma.
The test system of test [18] is UACC-62 melanoma.
Test [19] relates to LOX IMVI melanoma.
The subject of test [20] is SK-MEL-28 melanoma.

About 83,000 compounds went through this panel and 20% of them were active in at least one assay; those are over-represented in the sample as a whole.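 Growth was measured after 48 h exposure to one concentration of compound in 96-well plates. Values under 10 count as active.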 Unmarked numbers belong to inactive results. The source made the active and inactive calls.

In the case of `COc1ccc(/C=C/c2ccc3ccccc3n2)c(OC)c1`, the growth was 91.2% in test [1]; 19.8% in test [2]; 50% in [3]; 58.9% in test [4]; 90.7% in test [5]; 98.7% in test [6]. The growth in test [7] was 60.2%; in [8] it was 83.3%; in test [9] it was 84.8%; in [10] it was 45.3%; in test [11] it was 56%; in [12] it was 55.6%. In addition, the growth in test [13] is 78%; in [14], 83.2%; in [15] it was 83.1%; in test [16] it was 66.1%; in test [17], 78.3%; in test [18] it was 65.8%. Further, the growth in [19] is 59.6%; in test [20] it was 81.7%.
With `CCN(CC)c1ccc(CNc2cc(C)nc3ccccc23)cc1`, the growth in test [1] was 77.8%; in [2] it was 31%; in [3] it was 69.8%; in test [4], 66.6%; in [5], 68.8%; in [6], 87.7%. The growth in test [7] is 50.9%; in test [8], 74.7%; in test [9], 62.5%; in test [10] it was 64.8%; in [11], 69.6%; in test [12] it was 43.3%. For the same compound, the growth in test [13] was 75.2%; in test [14] it was 73.8%; in test [15] it was 63.9%; in test [16], 64%; in [17], 9.25% (active); in test [18] it was 68.5%. Also, the growth in test [19] was 65%; in [20] it was 78.4%.
For the compound `CCNc1ccc(-c2nc3ccccc3n3cccc23)cc1`, the growth in test [1] was 86.7%; in test [2], 67.6%; in [3], 92.2%; in [4], 55.8%; in test [5] it was 87.7%; in test [6], 83.9%. Further, the growth in test [7] was 69%; in [8], 93.5%; in [9], 84.9%; in [10] it was 77.9%; in test [11], 82.5%; in [12] it was 80%. The growth was 67.6% in test [13]; 92.2% in test [14]; 82.9% in test [15]; 68.9% in test [16]; 71.2% in test [17]; 66.2% in test [18]. Also, the figures for the growth in [19] and in test [20] were 73.4% and 86.5%, respectively.
`CC(C)(C)n1cc(-c2ccnc(NCCCNS(=O)(=O)c3ccc(C(F)(F)F)cc3)c2)c(-c2cccc(F)c2)n1`: the growth in test [1] is 92.6%; in [2], 30.9%; in test [3], 105%; in test [4] it was 93.8%; in test [5], 92.2%; in test [6] it was 87.2%. The growth in [7] was 94.7%; in test [8] it was 74.1%; in test [9], 94.4%; in test [10] it was 81.2%; in [11], 37.7%; in test [12], 16.5%. In addition, the growth in test [13] is 66.6%; in test [14] it was 86.5%; in [15] it was 67.6%; in test [16], 71.9%; in [17], 78.9%; in [18] it was 89.4%. The results for the growth in test [19] and in test [20] were 73.6% and 96.9%, respectively.
As for `COc1ccc(-c2nc(/C=C3\C(=O)N(C)c4ccccc43)c3ccccn23)cc1`, the growth is 93% in test [1]; 95.9% in test [2]; 72.5% in test [3]; 85.2% in test [4]; 67.4% in test [5]; 66% in test [6]. Besides, the growth was 83.2% in [7]; 72.7% in test [8]; 86% in test [9]; 99.1% in test [10]; 90% in test [11]; 96.8% in [12]. The growth was 51.1% in test [13]; 78.7% in test [14]; 75.1% in test [15]; 86.9% in test [16]; 65.5% in test [17]; 68.5% in test [18]. For the same compound, the growth is 65.2% in [19] and 99.6% in [20].
With `NS(=O)(=O)c1ccc(C(=O)NN2C(=O)c3c(Br)c(Br)c(Br)c(Br)c3C2=O)cc1`, the growth was 103% in [1]; 102% in test [2]; 98.7% in test [3]; 101% in test [4]; 110% in test [5]; 95.5% in test [6]. The growth in [7] was 98.2%; in test [8], 96.9%; in test [9] it was 100%; in [10], 98.9%; in [11], 99.5%; in test [12], 109%. For the same compound, the growth is 77.8% in test [13]; 101% in test [14]; 98% in test [15]; 100% in test [16]; 103% in [17]; 99.5% in [18]. The growth in test [19] is 95.1%; in test [20] it was 109%.
`CCCCCN(CCCCC)CC(O)c1cc(C)c2ccc3cc(C(C)C)ccc3c2c1` (stereo not given): the growth in test [1] is -77.1% (active); in test [2], -16.2% (active); in [3] it was 53.9%; in [4], -47.6% (active); in [5] it was -88.2% (active); in test [6], -61.7% (active). Also, the growth in [7] is 103%; in test [8], -78.3% (active); in [9] it was 105%; in test [10] it was 20.3%; in [11], -86.3% (active); in test [12], -43.9% (active). For the same compound, the growth was 75.8% in test [13]; 7.47% (active) in test [14]; -87.4% (active) in test [15]; 53.3% in test [16]; 79.1% in [17]; 91.3% in [18]. For the same compound, the growth in test [19] was -93.9% (active); in test [20], 88.1%.
As for `C=C(C)[C@@H]1CCC[C@]2(C(=O)O)CC[C@]3(C)[C@@H](CC[C@@H]4[C@@]5(C)C/C(=C/c6ccncc6)C(=O)C(C)(C)[C@@H]5CC[C@]43C)[C@@H]12`, the growth is 32.9% in [1]; 13.7% in [2]; 72% in [3]; 12.2% in test [4]; 34.4% in test [5]; 52.1% in test [6]. Besides, the growth was 27.2% in test [7]; 26.3% in test [8]; 57.9% in test [9]; 45.8% in test [10]; 5.49% (active) in [11]; 14.8% in test [12]. In addition, the growth is 52.6% in test [13]; 46.1% in test [14]; 17% in test [15]; 27.4% in test [16]; 10.6% in test [17]; 26.8% in test [18]. For the same compound, the growth in test [19] was -9.49% (active); in test [20], 48.4%.
Turning to `CC(C)(C)n1cc(-c2ccnc(NCCNS(=O)(=O)c3ccc(O)cc3)c2)c(-c2cccc(O)c2)n1`, the growth was 106% in test [1]; 56.1% in [2]; 96.9% in test [3]; 111% in test [4]; 108% in test [5]; 94.4% in [6]. Besides, the growth was 101% in [7]; 95.3% in [8]; 99.1% in [9]; 110% in test [10]; 107% in [11]; 76.9% in test [12]. In addition, the growth in test [13] was 74.4%; in [14] it was 98.5%; in test [15], 82.4%; in test [16], 101%; in [17] it was 79.7%; in test [18], 101%. The growth in [19] is 106%; in test [20], 98.9%.
As for `CCN(CC)CCCN1C(=O)c2c(c(C)c3c(oc4ccc(OC)cc43)c2C)C1=O`, the growth was 112% in [1]; 0.0716% (active) in test [2]; 97.1% in test [3]; 99.5% in test [4]; 70.3% in test [5]; 98.6% in test [6]. The growth was 110% in test [7]; 91.8% in [8]; 103% in test [9]; 104% in test [10]; 94.9% in [11]; 90.9% in test [12]. Also, the growth is 109% in test [13]; 94.4% in test [14]; 96.4% in test [15]; 97.4% in test [16]; 75.1% in test [17]; 102% in test [18]. Also, the growth in test [19] is 96.9%; in test [20] it was 94.1%.
Take `CCNc1nc(O)c(/C=C2\C=Nc3ncccc32)s1`: the growth was 9.93% (active) in [1]; 26.3% in [2]; -6.17% (active) in test [3]; 10.7% in test [4]; -39.3% (active) in [5]; -5.81% (active) in test [6]. The growth in [7] was 4.95% (active); in test [8], -64.2% (active); in test [9] it was -15.9% (active); in test [10], 0.692% (active); in [11], 16%; in test [12], 4.26% (active). For the same compound, the growth in test [13] was -71.8% (active); in test [14], 9.99% (active); in test [15], -9.45% (active); in test [16], 2.3% (active); in [17], 9.15% (active); in test [18], -16% (active). In addition, the growth in test [19] is 1.75% (active); in test [20], -17.2% (active).
On to `CC(C)=CCNc1ncnc2c1ncn2C1OC(CO)C(O)C1O` (stereo not given), for which the growth in test [1] was -89.4% [1 mM] (active); in test [2] it was 7.4% [1 mM] (active); in [3], 32.4% [1 mM]; in [4] it was -54.7% [1 mM] (active); in test [5], -71.2% [1 mM] (active); in [6], 4.72% [1 mM] (active). In addition, the growth in [7] was -24.2% [1 mM] (active); in test [8], -41.8% [1 mM] (active); in [9] it was 92.7% [1 mM]; in test [10] it was 26.9% [1 mM]; in [11], -49.7% [1 mM] (active); in [12], -5.71% [1 mM] (active). For the same compound, the growth in [13] was -32.6% [1 mM] (active); in test [14], 13.5% [1 mM]; in test [15], 35.2% [1 mM]; in test [16], -25.8% [1 mM] (active); in test [17] it was 49.4% [1 mM]; in [18], 27.5% [1 mM]. The growth in [19] is -96.7% [1 mM] (active); in [20], 79.5% [1 mM].
On to `COC(=O)c1ccc(NC(=O)Nc2ccc(C(=O)OC)cc2)cc1`, for which the growth is 121% in [1]; 90.6% in test [2]; 123% in [3]; 94.1% in test [4]; 112% in [5]; 115% in test [6]. The growth in test [7] was 121%; in test [8] it was 112%; in test [9], 104%; in test [10], 103%; in test [11], 93%; in test [12] it was 82.4%. Besides, the growth is 113% in test [13]; 97.2% in [14]; 113% in [15]; 82% in test [16]; 102% in [17]; 82.3% in [18]. The results for the growth in test [19] and in test [20] were 98.1% and 102%, respectively.
Consider `CC1C(/C=N/NC(N)=S)C(C#N)(C#N)C1(C#N)C#N` (stereo not given), for which the growth in test [1] is 96.8%; in [2], 84.1%; in test [3], 103%; in [4], 106%; in [5], 106%; in [6], 91.4%. The growth in [7] is 107%; in test [8], 111%; in test [9], 96.3%; in test [10] it was 102%; in [11], 109%; in test [12] it was 110%. For the same compound, the growth in [13] is 92.7%; in test [14] it was 101%; in test [15], 102%; in [16] it was 92.9%; in test [17], 104%; in test [18] it was 96.9%. In addition, the growth is 109% in test [19] and 116% in test [20].

Source of the values: PubChem BioAssay (NCI).
